A number with no mark means an inactive call.
System: Vero E6 infected with SARS-CoV-2
Test: inhibition of SARS-CoV-2 cytopathic effect; higher = more antiviral protection, active = above 15
Conditions: 48 h

| Compound | inhibition of SARS-CoV-2 cytopathic effect (1 nM) | inhibition of SARS-CoV-2 cytopathic effect (8.33 nM) | inhibition of SARS-CoV-2 cytopathic effect (100 nM) | inhibition of SARS-CoV-2 cytopathic effect (833.33 nM) | inhibition of SARS-CoV-2 cytopathic effect (10000 nM) |
| --- | --- | --- | --- | --- | --- |
| Cn1cc(/C=C2\C(=O)Nc3cccnc32)c2ccccc21 | -2.16% | -2.36% | 2.94% | 0.64% | 4.71% |
| CC(=O)Oc1c(C)cc(OCC(O)CNC(C)C)c(C)c1C (stereo not given) [metipranolol] | -0.83% | 0.56% | 0.06% | -1.66% | -3.06% |
| O=c1[nH]c2ccccc2c(=O)n1CCCN1CCN(c2ccccc2)CC1 [pelanserin] | 0.03% | 1.75% | -0.08% | 1.18% | 0.03% |
| C[C@H](Cc1ccc2c(c1)OC(C(=O)O)(C(=O)O)O2)NC[C@H](O)c1cccc(Cl)c1 | 0.95% | 3.71% | -1.72% | -1.35% | 2.18% |
| CCOC(=O)C1=C(COCCN)NC(C)=C(C(=O)OC)C1c1ccccc1Cl (stereo not given) [amlodipine] | 0.58% | -0.7% | 1.37% | -2.2% | 1.18% |
| Nc1ncnc(Nc2ccc(Cl)cc2)n1 [chlorazanil] | 0.82% | -0.51% | -1.09% | -1.03% | -2.14% |
| CCOc1ccc(-n2c([C@@H](C)N(Cc3cccnc3)C(=O)Cc3ccc(OC(F)(F)F)cc3)nc3ncccc3c2=O)cc1 (racemic) | 0.51% | 2.23% | 0.96% | 1.88% | -1.62% |
| CCCc1nn(C)c2c(=O)[nH]c(-c3cc(S(=O)(=O)N4CCN(C)CC4)ccc3OCC)nc12 [sildenafil] | 2.67% | 2.01% | 0.47% | 2.04% | -2.29% |
| O=C(O)c1c2ccccc2cc2ccccc12 [9-anthracenecarboxylic-acid] | -4.6% | 2.11% | 0.63% | 1.03% | -2.02% |
| Cc1c(O)cccc1C(=O)N[C@@H](CSc1ccccc1)[C@H](O)CN1C[C@H]2CCCC[C@H]2C[C@H]1C(=O)NC(C)(C)C [nelfinavir] | -4.7% | -3.72% | -1.32% | 3.72% | 43.2% (active) |
| CCCn1c(=O)c2nc(C34CC5CC(CC3C5)C4)[nH]c2n(CCC)c1=O | 1.22% | -0.55% | 2.44% | 2.31% | 1.25% |
| CC(=O)O[C@]1(C(C)=O)CC[C@H]2[C@@H]3C[C@H](C)C4=CC(=O)C=C[C@]4(C)[C@@]3(F)[C@@H](O)C[C@@]21C [fluorometholone-acetate] | 0.25% | 0.86% | -0.18% | 0.37% | -0.24% |
| O=C([O-])C(O)[C@H](O)[C@@H](O)[C@H](O)[C@H](O)CO.O=C([O-])C(O)[C@H](O)[C@@H](O)[C@H](O)[C@H](O)CO.[Ca+2] (stereo not given in full) [calcium-gluceptate] | -7.86% | -1.7% | -4.55% | -3.31% | -3.66% |
| COc1cc(OC)c(/C=C/S(=O)(=O)Cc2ccc(OC)c(OP(=O)(O)O)c2)c(OC)c1 [briciclib] | 1.41% | 1.56% | -1.04% | -0.82% | -1.99% |
| CC(=O)OCC(=O)[C@@]12OC(C)(C)O[C@@H]1C[C@H]1[C@@H]3C[C@H](F)C4=CC(=O)C=C[C@]4(C)[C@@]3(F)[C@@H](O)C[C@@]12C [fluocinonide] | 0.75% | -0.105% | 0.48% | 0.035% | -1.54% |
| COc1ccc(CCN(C)CCCC(C#N)(c2cc(OC)c(OC)c(OC)c2)C(C)C)cc1OC (stereo not given) [gallopamil] | -0.29% | 0.76% | -0.41% | 0.33% | -2.43% |
| C[C@H](CS)C(=O)N1CCC[C@H]1C(=O)O [captopril] | -1.79% | 0.97% | -2.39% | -1.5% | -0.97% |

— the supplement of paper PMC13380429
